“And” between values parts separate entries of the source, which are not always exact repeats. Identical values can stand only once. About 79,000 compounds went through this panel and 15% of them were active in at least one assay; those are over-represented in the sample as a whole. Some compounds were tested as several samples or in several runs, with calls that do not always agree. The source made the active and inactive calls. Rule as the data show it: active = growth inhibition above about 70%; inactive = the rest.
Assay: NCI Yeast Anticancer Drug Screen. Data for the bub3 strain (AID 167)
Details: S. cerevisiae bub3 mutant strain, stronger effect = higher value
Protocol: Growth inhibition of yeast strains with defined genetic alterations is measured as a screen for potential anti-cancer activity. Selected strains with alterations in DNA damage repair or cell cycle control were exposed to compounds and growth inhibition was measured relative to vehicle treated controls. The strain used in this assay is bub3

[1] = at 5.0 µM (retest, dose inferred, filed as 0.5)
[2] = at 50.0 µM (retest, dose inferred, filed as 5.0)

In the case of `O=C1C=C(c2c(O)ccc3ccccc23)c2ccccc2C1=O`, the growth inhibition [1] is reported as 46% (inactive) and 40% (inactive), the growth inhibition [2] is reported as 99% (active) and 97% (active) and the growth inhibition (at 50.0 µM) is reported as 98.7% (active) and 90.3% (active).
In the case of `O=C(CC1=Nc2nnc(CCCCCCCc3nnc4n3C(=O)C(CC(=O)c3ccc5ccccc5c3)=N4)n2C1=O)c1ccc2ccccc2c1`, the growth inhibition [1] is reported as 6% (inactive), the growth inhibition [2] is reported as 88% (active) and the growth inhibition (at 50.0 µM) is reported as 1.75% (inactive).
With `CCN(CC)Cc1cc2c(cc1O)CC[C@@H]1[C@@H]2CC[C@]2(C)C(=O)CC[C@@H]12` the growth inhibition [1] was 15% (inactive), the growth inhibition [2] was 67% (inactive) and the growth inhibition (at 50.0 µM) was 54% (inactive) and 56% (inactive).
In the case of `CC1(c2ccccc2)c2ccccc2N(c2ccccc2)C(=O)C1O` (configuration not stated), the growth inhibition [1] is reported as 97% (active), the growth inhibition [2] is reported as 99% (active) and the growth inhibition (at 50.0 µM) is reported as -0.35% (inactive) and 99.7% (active).
For `CC(C)C1=C(O)C2=C(C(=O)C1=O)C1(C)CCCC(C)(C)C1CC2O` (configuration not stated), the growth inhibition [1] was 75% (active), the growth inhibition [2] was 97% (active) and the growth inhibition (at 50.0 µM) was 56.6% (inactive) and 17.4% (inactive).
In the case of `NS(=O)(=O)c1ccc(Nc2c3ccccc3nc3c(C(=O)N4CCN(CCO)CC4)cccc23)cc1`, the growth inhibition [1] is reported as 32% (inactive), the growth inhibition [2] is reported as 32% (inactive) and the growth inhibition (at 50.0 µM) is reported as 23.9% (inactive).
For `C=CCNC(=O)c1ccccc1SC(C)=O`, the growth inhibition [1] was 52% (inactive), the growth inhibition [2] was 99% (active) and the growth inhibition (at 50.0 µM) was 89.2% (active).
For `CCOC(=O)[C@H]1Nc2ccc([N+](=O)[O-])cc2C2c3ccccc3CC21` (some centres not stated), the growth inhibition [1] was 6% (inactive), the growth inhibition [2] was 89% (active) and the growth inhibition (at 50.0 µM) was 88.2% (active).
In the case of `C[C@@H](O)[C@H]1CC[C@H]2[C@@H]3CCC4=C/C(=N/O)CC[C@]4(C)[C@H]3CC[C@]12C`, the growth inhibition [1] is reported as -2% (inactive), the growth inhibition [2] is reported as 61% (inactive) and the growth inhibition (at 50.0 µM) is reported as 80.8% (active).
In the case of `CCCCCCCCCCCCCCCCOP(=O)(O)OP(=O)(O)OCC1OC(n2ccc(N)nc2=O)C(O)C1O` (configuration not stated), the growth inhibition [1] is reported as 98% (active), the growth inhibition [2] is reported as 98% (active) and the growth inhibition (at 50.0 µM) is reported as -9.4% (inactive) and 84.5% (active).
With `NNc1c2ccccc2nc2ccccc12` the growth inhibition [1] was -5% (inactive), the growth inhibition [2] was 48% (inactive) and the growth inhibition (at 50.0 µM) was -21.5% (inactive) and 93.5% (active).
For `C[C@H](CCC(=O)O)[C@H]1CC[C@H]2[C@@H]3[C@H](O)C[C@@H]4C[C@H](O)CC[C@]4(C)[C@H]3CC[C@]12C`, the growth inhibition [1] was -3% (inactive), the growth inhibition [2] was 98% (active) and the growth inhibition (at 50.0 µM) was 90.5% (active).
In the case of `O=C(CCN1CCN2c3ccccc3CCC2C1)c1ccc(F)cc1` (configuration not stated), the growth inhibition [1] is reported as 60% (inactive) and 78% (active), the growth inhibition [2] is reported as 84% (active) and 99% (active) and the growth inhibition (at 50.0 µM) is reported as 97.8% (active) and 95.2% (active).
For `CSc1ccc(N2C(=O)CSC2=S)cc1Cl`, the growth inhibition [1] was 37% (inactive), the growth inhibition [2] was 82% (active) and the growth inhibition (at 50.0 µM) was 92.4% (active).
